Results on 40 compounds are retold here after PubChem BioAssay (NCI).

About 83,000 compounds went through this panel and 20% of them were active in at least one assay; those are over-represented in the sample as a whole.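 Step 1: grow cells in 96-well plates. Step 2: add test compound at a single concentration. Step 3: incubate 48 h. Step 4: record percent growth.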 Calls of active or inactive are those of the source.

In the experiment the test system is HL-60(TB) leukemia. In words: NCI-60 one-dose screen, 48 h (100 = growth as untreated, 0 = no growth, -100 = all killed). Particulars: 10 µM unless noted. Here is the method: Growth inhibition of the HL-60(TB) human tumor cell line is measured as a screen for anti-cancer activity. Cells are grown in 96 well plates and exposed to the test compound for 48 hours. Compounds are tested at a single concentration, which is 10^-5 M for most compounds. The reported endpoint is percent growth (GI% or GIPRCNT), where numbers from 0 - 100% represent growth inhibition, and numbers from -100% - 0 represent cell death. For example, a value of 40 represents 60% growth inhibition. A value of 0 means no net growth occurred over the course of the experiment. A value of -40 indicates 40% of cells at the beginning of the experiment died by the end of the experiment. A value of -100 means all cells are dead at the end of the experiment.
NCI-60 Human Tumor Cell Lines Screen was performed using the standard one-dose NCI protocol, which is described in more detail at https://dtp.cancer.gov/discovery_development/nci-60/default.htm.
Compounds with GIPRCNT values below 10 were considered active. Activity score was based on GIPRCNT using the following formula: […]
Score is 0 for GIPRCNT values of 100 or above, 50 for GIPRCNT values of 0, and 100 for GIPRCNT values of -100.
Take `N#Cc1c(-c2ccc(Cl)cc2)nc(NN=Cc2ccco2)nc1N1CCOCC1`: the growth is 108% (inactive). Then `[2H]C([2H])([2H])Oc1cc(F)ccc1/C=C/C(=O)/C=C(/C=C/c1ccc(F)cc1OC([2H])([2H])[2H])OB(F)F`, with 11.6% (inactive); and `NCCn1cc(-c2nc(-c3c[nH]c4ncccc34)cs2)c2cc(F)ccc21`, with 62% (inactive); and `CCOC(=O)C(=CNc1ccccc1[N+](=O)[O-])C(=O)OCC`, with 90.8% (inactive). Consider `CC(=O)Nc1ccc(S(=O)(=O)n2ccc(-c3ccc4c(c3)CCC(C)(C)O4)n2)cc1`, for which the growth is 91.9% (inactive). Then `CCOC(=O)c1cnc2ccc(Cl)cc2c1NCCCN(C)C`, with -18.6% (active).

For the compound `COC(=O)c1ccc(=O)oc1`, the growth was 96.2% (inactive). The figure for `Cc1[nH]nc2c1C(c1cnn(C)c1)C(C#N)=C(N)O2` (stereo not given) is 99.5% (inactive).

As to `CCCC(CCC)(C(N)=O)C(=O)O`, the growth was 104% (inactive).

With `CC(=O)Nc1c(C(=O)Nc2ccccc2)sc2nc3c(cc12)C(OC(C)=O)CCC3` (stereo not given), the growth is 18.6% (inactive). Then `CN(C)CC(O)c1ccc(/C=C/c2ccc(Cl)cc2)cc1` (stereo not given), with -43.6% (active); and `CCCn1c(=O)c2c(nc(-c3cccc(OCCCCl)c3)n2C)n(CCC)c1=O`, with 107% (inactive); and `N#Cc1c(NC(=O)c2ccccc2)sc2c1CCC(=O)C2`, with -2.62% (active). With `COc1ccc(C(=O)c2ccc([As]=O)cc2)cc1` (stereo not given), the growth was -47.4% (active). Then `CC(C)(N)CO[C@H]1C[C@H]2CC[C@@]1(C)C2(C)C`, with 111% (inactive); and `C#C[C@H](O)/C=C/CCCCCCC#C[C@H](O)CC[C@@H](O)C#CCCCCCC/C=C/[C@@H](O)C#C`, with -70.8% (active); and `Nc1ncnc2c1ncn2C1OC(COP(=O)(O)O)C(O)C1O` (stereo not given), with 102% (inactive). Turning to `O=c1[nH]c(-c2ccc(Cl)cc2)cn1-c1ccc(-n2cc(-c3ccc(Cl)cc3)[nH]c2=O)cc1`, the growth was 112% (inactive). Then `CCOC(=O)/C(C#N)=C(/CC)OCC`, with 95% (inactive). The figure for `Oc1ccccc1-c1nnc(COc2ccc(Cl)cc2Cl)o1` is 3.89% (active). Then `Nc1cc(C(=O)O)[nH]c(=S)n1`, with 123% (inactive); and `COC(=O)C(N)CSC(c1ccccc1)(c1ccccc1)c1ccccc1` (stereo not given), with -28.7% (active). On to `c1ccc(N2c3nc4ccccc4cc3Sc3cc4ccccc4nc32)nc1`, for which the growth is 97.2% (inactive). Then `Cc1cc(Cl)c2ccc(N(C)C)cc2n1`, with 93.6% (inactive); and `CC[C@H](C)[C@H](NC(=O)[C@@H](N)CCC(N)=O)C(=O)N[C@@H](Cc1ccc(O)cc1)C(=O)N[C@@H](CCCCN)C(=O)N[C@@H](CCCCN)C(=O)N[C@@H](Cc1ccc(O)cc1)C(=O)N[C@@H](CCCNC(=N)N)C(=O)N[C@H](C(=O)N[C@@H](Cc1c[nH]c2ccccc12)C(=O)N[C@@H](Cc1ccc(O)cc1)C(=O)N[C@@H](CCCNC(=N)N)C(=O)N[C@@H](CCCCN)C(=O)N[C@@H](C)C(=O)N[C@@H](Cc1c[nH]c2ccccc12)C(=O)N[C@@H](CCCCN)C(=O)N[C@H](C(=O)N[C@@H](CC(C)C)C(=O)NCC(=O)N[C@@H](CCCCN)C(=O)N[C@H](C(N)=O)C(C)C)C(C)C)[C@@H](C)O`, with 13.9% (inactive); and `CCCCCCCCCCCCCC(=S)NCCCC[C@H](NC(=O)OCc1ccccc1)C(=O)Nc1ccccc1`, with 8.79% (active). On to `COc1nccc2c(Sc3ccccc3)nc(N)nc12`, for which the growth is 97.6% (inactive). Then `CCCCOC(=O)C1OC(Oc2ccc3c(C)cc(=O)oc3c2)[C@@H](OC(C)=O)C(OC(C)=O)C1OC(C)=O` (stereo not given in full), with 102% (inactive); and `N#Cc1c2c(c(N)[nH]c1=O)C(=O)NC2(O)c1ccccc1` (stereo not given), with 93.8% (inactive); and `COc1cc(NCCCCCN=C(N)N)c2ncccc2c1`, with 18.2% (inactive). Then `CSc1nc(=S)c2nc(SC)n(-c3ccccc3)c2[nH]1`, with 110% (inactive); and `C=CC(=O)NCc1cccc(Nc2ncc(Br)c(NCCCNC(=O)C3CCC3)n2)c1`, with -50% (active).

On to `CNc1ccc(N)cc1`, for which the growth was 109% (inactive). Then `COc1cccc(/C=C/C(=O)c2c(C)nc3ccccc3c2/C=C/c2ccccc2)c1OC`, with 13.6% (inactive); and `COc1ccc2c(c1)O/C(=C/c1ccc(OCC(=O)Nc3ccc(S(N)(=O)=O)cc3)cc1)C2=O`, with 89.5% (inactive). For the compound `Cc1ccc(C)c(/C=C2\CN(C(=O)OC(C)(C)C)C/C(=C\c3cc(C)ccc3C)C2=O)c1`, the growth was 10.7% (inactive). Then `C=C1C(=O)O[C@H]2[C@H]1CC/C(COC(=O)c1ccccc1)=C\CC[C@@]1(C)O[C@@H]21`, with -59.5% (active); and `C/C(=C\C(=O)O[C@H]1[C@@H]2[C@H](C)CC[C@H]2[C@]2(C)O[C@@]1(C1CCCCC1)C[C@H]2OC(=O)CO)c1ccccc1`, with -27.8% (active); and `Cc1[nH]c(C2CC(c3ccc(C(F)(F)F)c(F)c3)=NN2c2ccccc2)c(C)c1C(=O)NCC(F)(F)F` (stereo not given), with 87.6% (inactive). Turning to `COc1cc(C2CC(c3ccccc3)=NN2C(C)=O)cc(OC)c1OC` (stereo not given), the growth is 14.2% (inactive).
